# Vaccinia Venus = vaccinia inhibition (Venus reporter); 330,000 tested, 0.46% active; AID 720580; Potency, µM (doses to about 36.5 µM), without a hit: at the top dose activity change, negative = inhibition, usual class: inhibitors; Vaccinia virus Venus reporter expression, fluorescence; calls by dose curve; tested in A549 cells; also: potency is read from the fitted curve at half-maximal effect; nearly all actives have a fitted effect of over 30% in size
# VACV mCherry inh = inhibitors of vaccinia virus infection (mCherry reporter signal); Potency, µM (titrated, usually from 36.5 µM), for the others: at the highest dose activity change, negative = inhibition, hits mostly inhibitors; 310,000 tested, 0.63% active; AID 720579; Vaccinia virus mCherry reporter infection, fluorescence; calls by dose curve; tested in A549 cells; also: potency is read from the fitted curve at half-maximal effect; nearly all actives have a fitted effect of over 35% in size
# HCMV inh = inhibitors of human cytomegalovirus; HFF cells, HCMV-luciferase reporter, 72 h; active compounds read low; activity change, negative = inhibition, % at 57.5 µM; 410,000 tested, 4.5% active; AID 1259415; in the data active = activity change below about -60%; inconclusive = no clear call, values can overlap the other calls; inactive = above about -39%
#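 Human foreskin fibroblasts infected with luciferase-reporter HCMV at MOI 1 PFU/cell, compounds at two doses. Luciferase measured 72 h post infection; normalized to buffer-only basal and Salinomycin (10uM) controls.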
# Lassa entry inh = inhibitors of Lassa virus binding or cell entry | Lassa virus pseudotype entry inhibition, cell reporter | 300,000 tested, 1.2% active | Potency, µM (highest dose often 37.9 µM), for inactives: at the top dose activity change, negative = inhibition, actives largely listed as inhibitors | AID 540256; calls by dose curve; tested in HEK293 cells; also: potency is read from the fitted curve at half-maximal effect; nearly all actives have a fitted effect of over 50% in size
# Marburg entry inh = Marburg virus entry inhibition. Marburg virus pseudotyped entry inhibition, cell reporter. Potency, µM (top dose mostly 37.8 µM), for inactives: top-dose activity change, negative = inhibition, hits mostly inhibitors. 300,000 tested, 1.8% active. AID 540276; calls by dose curve; tested in HEK293 cells; also: potency is read from the fitted curve at half-maximal effect
# FMDV antiviral = antivirals against foot and mouth disease virus. FMDV antiviral cell-based qHTS. Potency, µM (doses to about 57.9 µM), for the others: at the top dose activity change, negative = inhibition, actives largely listed as inhibitors. 410,000 tested, 1.2% active. AID 1159524; calls by dose curve; tested in HEK293T cells; also: read-out not given here; potency is read from the fitted curve at half-maximal effect; nearly all actives have a fitted effect of over 45% in size
# Active calls of the source: *; i = inactive; ? = inconclusive; nt = not tested or not shown; ! = repeats disagree; [ ] = remark or other dose. Shown are actives, neighbours in structure and some others; about 6.5% of the full set was active somewhere. % is scaled to controls: 0 for no effect and ±100 for the full control effect.
SMILES,Vaccinia Venus,VACV mCherry inh,HCMV inh,Lassa entry inh,Marburg entry inh,FMDV antiviral
COc1ccccc1NC(=S)N(Cc1ccc(C)cc1)Cc1ccccn1,-4%,0%,-8,-29%[46.1 µM],?,0%
CC(C)(C)c1ccc(C(=O)n2cnc3ccccc32)cc1,nt,nt,-39,nt,nt,?
CCN1CCN(c2cc(C)c3cc(NC(=O)Cc4ccc(OC)c(OC)c4)ccc3n2)CC1,?,-21%,-11,nt,-2%,-6%
Cc1ccc(/C=C2/CCc3c([nH]c4ccccc34)C2=O)cc1,-11%,i,19,?,?,29%
O=C(/C=C/c1ccc(S(=O)(=O)N2CCOCC2)cc1)N1CCN(c2ccc(F)cc2)CC1,-26%,?,-63*,?,?,?
Cc1ccc(S(=O)(=O)Cc2ccc(C(=O)NCc3cccs3)o2)cc1,-12%,i,44,?,-5%[46.1 µM],-5%
COc1ccc(C(=O)C2CCCN(Cc3cccn3-c3ccc(Cl)cn3)C2)c(OC)c1 (configuration not stated),-28%,-16%,?,?,?,20µM*
Cc1nc2cc(NC(=O)C3CC34CCN(Cc3ccc(O)c(Cl)c3)CC4)ccc2s1 (configuration not stated),-12%,i,nt,nt,nt,6%
C(=N\Nc1nc2ccccc2s1)/c1ccc2c(c1)OCO2,4%,-11%,87,?,?,-14%
COc1ccc(Nc2c3c(nc4ccc(NC(=O)/C=C/c5cc(OC)c(OC)c(OC)c5)cc24)CCCC3)cc1OC,-17%[7.34 µM],-10%[7.34 µM],-102*,?,?,0%
CC(C)=CCc1c2c(c(O)c3c(=O)c4c(oc13)-c1cc(O)c(O)cc1OC4C=C(C)C)C=CC(C)(C)O2 (configuration not stated),?,11µM*,nt,nt,nt,?
Cc1ccc2[nH]c(=O)c(CN(Cc3ccc4c(c3)OCO4)Cc3nnnn3C3CCCC3)cc2c1,-8%,-15%,-36,3.5µM*,?,-19%
CCCCCN=C(N)N/N=C/c1c[nH]c2ccc(OC)cc12,11µM*!,?,-100*,nt,nt,?
COc1cc(CN2CCC(C(=O)NCC(C)(C)CN(C)C)CC2)ccc1OCc1ccccc1,nt,nt,-94*,nt,nt,14%
O=C(NC1CCCCC1)C(c1ccc2ncccc2c1)N(Cc1ccccc1)C(=O)c1cccs1 (configuration not stated),-23%,0%,-62*,-15%,5.8µM*,nt
C=CCN1C(=O)CSc2ccc(C(=O)NCCC3=CCCCC3)cc21,nt,nt,-29,7.3µM*,?,?
O=c1[nH]c2ccc(Cl)cc2c(-c2ccccc2)c1N1CCN(c2ccccn2)CC1,-18%,-5%,-2,?,2.3µM*,8%
Cc1cc2nc(N=C(N)N)nc(C)c2cc1C,nt,nt,-99*,nt,nt,?
COc1ccccc1CNC(=O)c1c[nH]c2ccc(S(=O)(=O)Nc3cc(C)cc(C)c3)cc2c1=O,-9%,-17%,1,-14%[46.1 µM],nt,0%
COc1ccc(C)c2sc(N(Cc3cccnc3)C(=O)C3CCCCC3)nc12,-10%,-11%,0,2%[46.1 µM],nt,-6%
C[C@H]1CC[C@H]2C(=O)N(Cc3ccc(Cl)cc3)C[C@@H](O)CN2[C@H]1c1ccc(Br)cc1,nt,nt,nt,nt,-7%[14.2 µM],nt
COCCCNC(=S)N/N=C/c1ccccc1O,nt,nt,-62*,nt,nt,55%
COc1ccc(OCC(=O)Nc2ccc3c(c2)nc(CCN2CCC(C)CC2)n3C)cc1,nt,nt,-27,nt,nt,11%
O=C(Nc1ccc(N2CCOCC2)cc1)c1ccc(Cl)c(S(=O)(=O)N2CCCCC2)c1,nt,nt,-63*,nt,nt,?
Cc1ccc(Sc2cncc3sc(C(N)=O)cc23)cc1,nt,nt,nt,nt,nt,19%
O=C(N/N=C/c1ccccn1)c1cccc([N+](=O)[O-])c1,-10%,-6%,-14,-20%,?,-2%

# Bioassay records deposited in PubChem BioAssay by National Center for Advancing Translational Sciences (NCATS).
